Tested on: Vero E6 infected with SARS-CoV-2
Test: inhibition of SARS-CoV-2 cytopathic effect; higher = more antiviral protection, active = above 15
Settings: 48 h

Measured: inhibition of SARS-CoV-2 cytopathic effect

COc1cc(C[C@H](C)[C@H](C)Cc2ccc3c(c2)OCO3)ccc1O [macelignan]
inactive: 1 nM 0.71% | 8.33 nM -0.62% | 100 nM 0.01% | 833.33 nM 2.57% | 10000 nM 1.91%

CCCCn1c(=O)c2[nH]c(C34CC5CC(CC3C5)C4)nc2n(CCCO)c1=O
inactive: 1 nM 1.96% | 8.33 nM 2.64% | 100 nM 0.93% | 833.33 nM -1.18% | 10000 nM -2.7%

CN(C)CC/C=C1\c2ccccc2CSc2ccccc21 [dosulepin]
inactive: 1 nM -1.78% | 8.33 nM 1.37% | 100 nM 5.41% | 833.33 nM -0.17% | 10000 nM -8.17%

CCCN1CCC[C@@H]2Cc3nc(N)ncc3C[C@H]21 [quinelorane]
inactive: 1 nM 0.91% | 8.33 nM -0.4% | 100 nM 0.8% | 833.33 nM -1.2% | 10000 nM -1.06%

CC(=O)NCCc1c[nH]c2ccccc12 [N-acetyltryptamine]
inactive: 1 nM 0.9% | 8.33 nM 2.35% | 100 nM 2.28% | 833.33 nM -0.38% | 10000 nM 2.53%

N#Cc1cc(CN2CCC(Nc3ncnc4sc(Cl)cc34)CC2)ccc1F
inactive: 1 nM 6.81% | 8.33 nM 8.07% | 100 nM 7.98% | 833.33 nM 1.59% | 10000 nM 0.56%

CC(C)(O)CC[C@@H](O)[C@](C)(O)[C@H]1CC[C@@]2(O)C3=CC(=O)[C@@H]4C[C@@H](O)[C@@H](O)C[C@]4(C)[C@H]3CC[C@]12C [20-hydroxyecdysone]
inactive: 1 nM -3.9% | 8.33 nM -2.28% | 100 nM -3.43% | 833.33 nM 0.03% | 10000 nM 1.01%

CCN(CC)CCOc1ccc(Cc2ccccc2)cc1
inactive: 1 nM -2.21% | 8.33 nM -0.5% | 100 nM -4.41% | 833.33 nM 0.19% | 10000 nM -0.76%

COc1cccc([C@H](O)C2CCN(CCc3ccc(F)cc3)CC2)c1OC [volinanserin]
inactive: 1 nM -1.28% | 8.33 nM -0.6% | 100 nM -3.32% | 833.33 nM -1.38% | 10000 nM -2.28%

O=C(O)c1cc(N2N=C(C(F)(F)F)/C(=C/c3ccc(-c4ccccc4)o3)C2=O)ccc1Cl
inactive: 1 nM 0.12% | 8.33 nM 1.11% | 100 nM 0.66% | 833.33 nM 0.57% | 10000 nM 3.69%

CC(=O)NC1N=C(c2ccccc2)c2ccccc2NC1=O (stereo not given)
inactive: 1 nM 0.39% | 8.33 nM 1.87% | 100 nM -0.74% | 833.33 nM 0.99% | 10000 nM -0.69%

CNCC[C@@H](Oc1ccccc1C)c1ccccc1 [atomoxetine]
inactive: 1 nM 1.13% | 8.33 nM 1.43% | 100 nM 3.37% | 833.33 nM 2.34% | 10000 nM -2.83%

CC(C)(C)n1nc(-c2cccc3ccccc23)c2c(N)ncnc21 [1-naphthyl-PP1]
inactive: 1 nM 0.05% | 8.33 nM 1.77% | 100 nM 1.73% | 833.33 nM 1.24% | 10000 nM -4.31%

COc1ccc(S(=O)(=O)Nc2nc(-c3cccc([N+](=O)[O-])c3)cs2)cc1OC
inactive: 1 nM 2.08% | 8.33 nM 4.04% | 100 nM 7.06% | 833.33 nM 0.79% | 10000 nM -3.82%

CCCCCCCCCCCCCCCCNc1ccc(C(=O)O)cc1 [cetaben]
inactive: 1 nM 2.02% | 8.33 nM 3.28% | 100 nM 1.52% | 833.33 nM 1.67% | 10000 nM -2.46%

O=C1NC(=O)/C(=C/c2ccc3c(c2)OC(F)(F)O3)S1
inactive: 1 nM 2.29% | 8.33 nM 1.22% | 100 nM -6.83% | 833.33 nM -7.64% | 10000 nM -7.56%

COc1cc2ncn(-c3cc(OCc4ccccc4C(F)(F)F)c(C(N)=O)s3)c2cc1OC
inactive: 1 nM -9.5% | 8.33 nM -5.03% | 100 nM -7.65% | 833.33 nM -5.41% | 10000 nM -1.95%

c1ccc2c(Oc3nc(Nc4ccc(N5CCOCC5)cc4)c4ncn(C5CCCCC5)c4n3)cccc2c1 [purmorphamine]
inactive: 1 nM 0.27% | 8.33 nM 1.18% | 100 nM 0.24% | 833.33 nM 2.43% | 10000 nM -5.44%

CC(=O)O[C@]1(C(C)=O)CC[C@H]2[C@@H]3C=C(C)C4=CC(=O)CC[C@]4(C)[C@H]3CC[C@@]21C [megestrol-acetate]
inactive: 1 nM -0.56% | 8.33 nM -0.6% | 100 nM -1.59% | 833.33 nM -0.54% | 10000 nM 0.33%
